Assay results as given in PubChem BioAssay (EPA / NIEHS).
Active and inactive are the calls of the source. The calls were made as follows: active = hit-call score of the fitted dose curve at least 0.9, where 1 is the maximum; inactive = score below 0.9.

Legend:
Conditions in all cases: mRNA level, 48 h; actives raise or lower the signal
[1] = read-out: Nuclear factor NF-kappa-B p105 subunit (Homo sapiens) (UniProt P19838); assay: LTEA_HepaRG_NFKB1: Life Technologies and Expression Analysis (LTEA) Assay for Nuclear Factor Kappa B Subunit 1 (NFKB1) using HepaRG (AID 2283521);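 also: differentiated human HepaRG liver cells in serum-free induction medium; TaqMan qRT-PCR transcript normalised to ACTB GAPDH and POLR2A housekeeping genes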
How it was run: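 HepaRG, 48 h exposure; 8-pt half-log series from 100 uM in 0.5% DMSO; duplicates. Readout: NFKB1 mRNA by qRT-PCR (Fluidigm arrays), housekeeping-normalized. Gain/loss fit vs DMSO baseline.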

[2] = read-out: Protein phosphatase 2A (PPP2R4), PTPA (gene 5524); assay: LTEA_HepaRG_PPP2R4: Life Technologies and Expression Analysis (LTEA) Assay for Protein phosphatase 2A (PPP2R4) using HepaRG (AID 2283522)
How it was run: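 Cells were plated, cultured 48 h, switched to serum-free induction medium, then dosed for 48 h (8 points, max 100 uM, 0.5% DMSO). RNA was isolated and PPP2R4 expression measured by TaqMan qRT-PCR.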

[3] = read-out: Phosphatase and tensin (PTEN), PTEN (gene 5728); assay: LTEA_HepaRG_PTEN: Life Technologies and Expression Analysis (LTEA) Assay for Phosphatase and tensin (PTEN) using HepaRG (AID 2283523)
How it was run: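 Expression of PTEN is quantified in the human liver line HepaRG following two days of dosing (top concentration 100 uM, half-log dilutions, 0.5% DMSO). Values derive from bidirectional curve fitting relative to DMSO controls.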

[4] = read-out: solute carrier (SLC22A1), SLC22A1 (gene 6580); assay: LTEA_HepaRG_SLC22A1: Life Technologies and Expression Analysis (LTEA) Assay for solute carrier (SLC22A1) using HepaRG (AID 2283524);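 as to AC50: differentiated human HepaRG liver cells in serum-free induction medium; TaqMan qRT-PCR normalized to ACTB GAPDH and POLR2A housekeeping genes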
How it was run: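 Transcript induction or suppression of SLC22A1 in human HepaRG cultures is scored after 48 h chemical treatment, with DMSO (0.5%) as baseline for bidirectional fitting. Concentrations span eight half-log points topping at 100 uM.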

[5] = read-out: Pyruvate Dehydrogenase Kinase 4 (PDK4), PDK4 (gene 5166); assay: LTEA_HepaRG_PDK4: Life Technologies and Expression Analysis (LTEA) Assay for Pyruvate Dehydrogenase Kinase 4 (PDK4) using HepaRG (AID 2283525)
How it was run: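 Eight-point, half-log concentration series (max 100 uM, 0.5% DMSO) applied to differentiated HepaRG cells for 48 h in duplicate. Endpoint: PDK4 mRNA induction or repression by qRT-PCR against DMSO baseline.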

[6] = read-out: NAD(P)H dehydrogenase [quinone] 1 (NQO1), NQO1 (gene 1728); assay: LTEA_HepaRG_NQO1: Life Technologies and Expression Analysis (LTEA) Assay for NAD(P)H dehydrogenase [quinone] 1 (NQO1) using HepaRG (AID 2283526)
How it was run: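 Transcript induction or suppression is quantified by qRT-PCR in human HepaRG liver cells dosed for 48 hours. Eight half-log concentrations topping at 100 uM are used, with 0.5% DMSO as vehicle and baseline.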

[7] = read-out: Nuclear factor erythroid 2-related factor 2 (Homo sapiens) (UniProt Q16236); assay: LTEA_HepaRG_NFE2L2: Life Technologies and Expression Analysis (LTEA) Assay for Nuclear factor erythroid 2-related factor 2 (NFE2L2) Transcription Factor using HepaRG (AID 2283527)
How it was run: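 Human liver HepaRG line treated in duplicate for 48 h with an eight-point series topping at 100 uM. Gene expression of NFE2L2 by qRT-PCR, bidirectionally fitted against the vehicle control.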

[8] = read-out: succinate dehydrogenase complex iron sulfur subunit B (SDHB), SDHB (gene 6390); assay: LTEA_HepaRG_SDHB: Life Technologies and Expression Analysis (LTEA) Assay for succinate dehydrogenase complex iron sulfur subunit B (SDHB) using HepaRG (AID 2283528)
How it was run: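 Readout is SDHB transcript level by qRT-PCR, normalised to three housekeeping genes and fitted bidirectionally against 0.5% DMSO vehicle. Human HepaRG cells were treated for 48 h at up to 100 uM.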

[9] = read-out: Signal transducer and activator of transcription 3 (Homo sapiens) (UniProt P40763); assay: LTEA_HepaRG_STAT3: Life Technologies and Expression Analysis (LTEA) Assay for Signal transducer and activator of transcription (STAT3) using HepaRG (AID 2283529)
How it was run: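 In this transcriptional endpoint, HepaRG cultures receive test chemicals at up to 100 uM for 48 h, tested in duplicate. STAT3 mRNA is normalized to ACTB, GAPDH and POLR2A.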

[10] = read-out: solute carrier (SLCO1B1), SLCO1B1 (gene 10599); assay: LTEA_HepaRG_SLCO1B1: Life Technologies and Expression Analysis (LTEA) Assay for solute carrier (SLCO1B1) using HepaRG (AID 2283530)
How it was run: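 Gain or loss of SLCO1B1 mRNA is fitted against the 0.5% DMSO vehicle in human HepaRG liver cells treated 48 h at up to 100 uM in half-log steps. Expression comes from qRT-PCR normalized to endogenous controls.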

Measured: AC50

Nuclear factor NF-kappa-B p105 subunit (Homo sapiens), sequence (P19838 whole entry, looked up): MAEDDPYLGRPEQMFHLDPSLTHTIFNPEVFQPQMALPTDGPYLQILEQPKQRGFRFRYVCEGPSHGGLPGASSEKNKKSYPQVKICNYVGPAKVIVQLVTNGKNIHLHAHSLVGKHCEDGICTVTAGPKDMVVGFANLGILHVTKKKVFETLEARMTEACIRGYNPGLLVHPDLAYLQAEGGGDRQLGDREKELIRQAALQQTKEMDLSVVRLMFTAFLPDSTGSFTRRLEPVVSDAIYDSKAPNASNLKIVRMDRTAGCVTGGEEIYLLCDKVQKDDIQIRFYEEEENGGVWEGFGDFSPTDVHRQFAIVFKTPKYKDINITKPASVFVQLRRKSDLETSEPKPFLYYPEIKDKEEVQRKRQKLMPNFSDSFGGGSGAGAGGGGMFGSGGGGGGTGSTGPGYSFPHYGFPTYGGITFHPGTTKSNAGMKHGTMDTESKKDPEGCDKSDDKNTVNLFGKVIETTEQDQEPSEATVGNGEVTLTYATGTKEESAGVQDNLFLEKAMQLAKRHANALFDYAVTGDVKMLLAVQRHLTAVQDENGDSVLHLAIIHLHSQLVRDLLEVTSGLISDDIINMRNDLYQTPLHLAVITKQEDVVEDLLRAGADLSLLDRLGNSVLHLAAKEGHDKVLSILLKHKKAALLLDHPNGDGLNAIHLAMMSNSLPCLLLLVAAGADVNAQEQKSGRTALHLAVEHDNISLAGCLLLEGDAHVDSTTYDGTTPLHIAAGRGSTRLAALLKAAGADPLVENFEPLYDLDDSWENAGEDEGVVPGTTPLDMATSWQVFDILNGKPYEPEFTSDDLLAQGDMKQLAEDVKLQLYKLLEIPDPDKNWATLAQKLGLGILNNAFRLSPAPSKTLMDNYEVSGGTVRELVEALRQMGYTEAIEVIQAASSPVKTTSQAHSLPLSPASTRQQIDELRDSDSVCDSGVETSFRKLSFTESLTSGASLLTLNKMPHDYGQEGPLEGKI
Signal transducer and activator of transcription 3 (Homo sapiens), sequence (P40763 whole entry, looked up): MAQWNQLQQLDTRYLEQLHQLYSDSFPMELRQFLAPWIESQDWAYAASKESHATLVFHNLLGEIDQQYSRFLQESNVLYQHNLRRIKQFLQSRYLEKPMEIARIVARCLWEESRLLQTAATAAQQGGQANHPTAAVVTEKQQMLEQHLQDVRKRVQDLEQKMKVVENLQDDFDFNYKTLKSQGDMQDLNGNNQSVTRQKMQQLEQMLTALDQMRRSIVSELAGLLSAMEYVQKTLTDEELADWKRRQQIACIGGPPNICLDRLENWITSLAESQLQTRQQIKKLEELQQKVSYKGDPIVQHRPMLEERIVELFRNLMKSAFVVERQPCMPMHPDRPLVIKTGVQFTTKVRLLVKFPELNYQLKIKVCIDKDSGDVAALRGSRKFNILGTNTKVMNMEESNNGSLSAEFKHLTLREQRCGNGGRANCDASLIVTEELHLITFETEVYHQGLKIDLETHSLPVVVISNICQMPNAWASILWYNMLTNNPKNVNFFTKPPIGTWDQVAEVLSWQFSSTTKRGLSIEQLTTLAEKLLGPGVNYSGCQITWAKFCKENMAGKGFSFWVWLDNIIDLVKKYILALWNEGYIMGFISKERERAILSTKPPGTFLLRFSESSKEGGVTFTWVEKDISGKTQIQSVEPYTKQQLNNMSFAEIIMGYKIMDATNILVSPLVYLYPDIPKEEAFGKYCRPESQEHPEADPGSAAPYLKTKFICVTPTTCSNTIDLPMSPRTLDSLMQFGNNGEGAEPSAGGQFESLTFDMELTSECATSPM
Nuclear factor erythroid 2-related factor 2 (Homo sapiens), sequence (Q16236 whole entry, looked up): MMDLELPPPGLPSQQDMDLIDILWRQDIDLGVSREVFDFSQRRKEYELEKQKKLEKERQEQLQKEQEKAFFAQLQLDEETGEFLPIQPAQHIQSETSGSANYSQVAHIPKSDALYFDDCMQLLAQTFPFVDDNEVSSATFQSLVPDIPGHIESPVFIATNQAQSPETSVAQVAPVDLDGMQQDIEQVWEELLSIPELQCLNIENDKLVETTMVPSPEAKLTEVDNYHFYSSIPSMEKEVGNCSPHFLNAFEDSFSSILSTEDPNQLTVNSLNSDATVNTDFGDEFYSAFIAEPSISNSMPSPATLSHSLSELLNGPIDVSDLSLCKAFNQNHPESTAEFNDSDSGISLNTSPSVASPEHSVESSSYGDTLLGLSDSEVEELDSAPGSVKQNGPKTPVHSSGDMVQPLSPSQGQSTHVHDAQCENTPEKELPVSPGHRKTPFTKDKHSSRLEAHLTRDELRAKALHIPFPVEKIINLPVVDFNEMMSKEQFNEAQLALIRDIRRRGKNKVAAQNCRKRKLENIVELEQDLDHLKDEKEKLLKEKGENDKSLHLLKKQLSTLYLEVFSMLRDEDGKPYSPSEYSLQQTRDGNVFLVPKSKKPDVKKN

CCc1ccc(C(=O)NN(C(=O)c2cc(C)cc(C)c2)C(C)(C)C)cc1
inactive: all assays above

CCC(C)(C)C(=O)OC1=C(c2ccc(Cl)cc2Cl)C(=O)OC12CCCCC2
inactive: all assays above

CCC(C)Nc1c([N+](=O)[O-])cc(C(C)(C)C)cc1[N+](=O)[O-] (centres undefined)
not listed: [1]
inactive: all other assays above

O=C(O)CCCOc1ccc(Cl)cc1Cl
active: [5] 50.8 µM
not listed: [1]
inactive: all other assays above

CC(C)(C)C(O)/C(=C\c1ccc(Cl)cc1Cl)n1cncn1 (centres undefined)
inactive: [6] | [8] | [9]
active: [2] 85.9 µM | [3] 79.1 µM | [4] 21 µM | [5] 29.4 µM | [7] 75.3 µM | [10] 69 µM

OCCOc1ccccc1
not listed: [1]
inactive: all other assays above

C#CCN1C(=O)COc2cc(F)c(N3C(=O)C4=C(CCCC4)C3=O)cc21
inactive: all assays above

O=[N+]([O-])/N=C1\NCCN1Cc1ccc(Cl)nc1
inactive: [3]
active: [2] 24.3 µM | [4] 50 µM | [5] 34.4 µM | [6] 29.1 µM | [7] 18.9 µM | [8] 25.8 µM | [9] 20.1 µM | [10] 50 µM

C[C@H]1[C@H](c2ccc(Cl)cc2)SC(=O)N1C(=O)NC1CCCCC1
active: [2] 50 µM | [4] 50 µM | [7] 73 µM | [8] 26.7 µM | [10] 60.7 µM
inactive: [3] | [5] | [6] | [9]
